# According to PubChem BioAssay AID1851 (National Center for Advancing Translational Sciences (NCATS), 2009):
# Out of some 16,000 compounds screened, about 5,700 (36%) were called active. Another 24% or so got no clear call; they are omitted. Calls follow the shape of the dose curve; as a rule, active = well fitted curve in the direction sought with a large enough effect; inconclusive = small, poorly fitted or top-dose-only effect, or effect the other way; inactive = no such curve, though single readings can be large or run the other way. Some of the results follow.
# Biological target: Cytochrome P450 1A2 (Homo sapiens) (UniProt P05177)
# Sequence (P05177 whole entry, looked up): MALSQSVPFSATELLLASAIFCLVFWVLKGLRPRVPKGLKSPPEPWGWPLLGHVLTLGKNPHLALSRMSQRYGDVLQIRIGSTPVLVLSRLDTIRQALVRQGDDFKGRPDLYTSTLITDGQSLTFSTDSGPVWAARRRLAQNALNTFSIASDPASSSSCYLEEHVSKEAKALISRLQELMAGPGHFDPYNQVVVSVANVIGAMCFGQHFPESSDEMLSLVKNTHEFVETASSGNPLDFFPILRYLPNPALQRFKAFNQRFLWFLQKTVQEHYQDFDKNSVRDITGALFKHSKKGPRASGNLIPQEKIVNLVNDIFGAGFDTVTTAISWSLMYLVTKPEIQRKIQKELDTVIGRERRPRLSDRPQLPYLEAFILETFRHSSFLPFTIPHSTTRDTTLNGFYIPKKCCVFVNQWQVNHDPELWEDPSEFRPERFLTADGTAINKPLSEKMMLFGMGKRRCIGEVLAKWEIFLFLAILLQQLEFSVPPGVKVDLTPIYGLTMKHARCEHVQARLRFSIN
# Experiment: Cytochrome panel assay with activity outcomes
# Conditions: recombinant CYP, pro-luciferin dealkylation, luminescence, p450-cyp1a2; series mostly up to 57.1 µM
# % is scaled to controls: 0 for no effect and ±100 for the full control effect.
SMILES,AC50,"activity, negative = inhibition"
Cc1ccc(C(=O)C2CCNCC2)cc1,inactive,–
COc1ccc(-n2c(C)n[nH]c2=O)cc1OC,inactive,–
Cc1ccc(-c2nnc(-c3ccccc3S(=O)(=O)Cc3ccc(Cl)cc3)o2)cc1,inactive,–
CCN1C(=O)[C@H]2[C@H]3[C@H](O)[C@H](O)C/C(=N/O[C@@H]4O[C@@H](COC(C)=O)[C@@H](OC(C)=O)[C@@H](OC(C)=O)[C@H]4OC(C)=O)[C@@H]3CC[C@@H]2C1=O,–,-12.6% [at 11.4 µM] (inactive)
Cc1ccc(-n2nc3ccc(NC(=O)c4ccc5c(c4)OCO5)cc3n2)cc1,inactive,–
CCN(CC)CCN1C(=O)C(=O)/C(=C(/O)c2ccc(OC)cc2)C1c1cccs1 (stereo unspecified),inactive,–
Cc1cnc(CNc2nc(-c3ccc(N(C)C)cc3)nc3ccccc23)cn1,3.16 µM (active),–
CCOc1cccc(/C(O)=C2/C(=O)C(=O)N(Cc3cccnc3)C2c2ccco2)c1 (stereo unspecified),inactive,–
COC(=O)c1[nH]c(C)c(/C(O)=C2\C(=O)C(=O)N(CCN(C)C)C2c2cccs2)c1C (stereo unspecified),inactive,–
CO[C@]1(NC(=O)CSCC#N)C(=O)N2C(C(=O)O)=C(CSc3nnnn3C)CS[C@H]21,inactive,–
O=[N+]([O-])c1ccc(Cl)c(-c2ccc(/C=N/c3c(-c4ccco4)nc4ccccn34)o2)c1,inactive,–
CC(C)(C)c1ccc(OC(=O)Cn2c(C(F)(F)F)nc3ccccc32)cc1,inactive,–
O=C(Nc1ccccc1)[C@@]12C[C@@H]1/C(=N/O)c1ccccc1O2,2.51 µM (active),–
CC(=O)OC[C@@H]1O[C@@H](O/N=C2/C[C@@H](O)[C@@H](O)[C@@H]3[C@@H]4C(=O)N(C[C@@H]5CCCO5)C(=O)[C@H]4CC[C@@H]23)[C@H](OC(C)=O)[C@H](OC(C)=O)[C@@H]1OC(C)=O,–,5.86% [at 11.4 µM] (inactive)
Cc1nn(C(C)C(=O)N2CCc3ccccc32)c(C)c1[N+](=O)[O-] (stereo unspecified),inactive,–
C=CCNC(=O)c1ccc(Cn2c(=S)[nH]c3cc4c(cc3c2=O)OCO4)cc1,8.91 µM (active),–
Cn1cccc1C(=O)N1CCC2(CC1)CN(Cc1ccc(C#N)cc1)C2,inactive,–
Cc1cc(Cl)ccc1OCC(=O)NCc1ccncc1,1.12 µM (active),–
CS(=O)(=O)Nc1cccc(-c2ccc3ncnc(N4CCNCC4)c3c2)c1,12.6 µM (active),–
O=C(Nc1ccc(Br)cc1)c1ccc(CSC2=NCCS2)cc1,inactive,–
Nc1cccc2cc(S(=O)(=O)Nc3ccc(C(=O)O)cc3)ccc12,–,2.54% [at 11.4 µM] (inactive)
COC(=O)C[C@@H]1O[C@H]1[C@H](C)[C@@H](OC)C(C)C,–,-6.59% [at 11.4 µM] (inactive)
O=C(O)CSc1sc(=S)sc1SCC(=O)O,12.6 µM (active),–

SMILES,AC50,"activity, negative = inhibition"
O=C(CSc1nc(-c2ccccc2)nc2ccccc12)Nc1nccs1,0.158 µM (active),–
O=C(c1coc2ccccc2c1=O)N1CCN(c2cccc(C(F)(F)F)c2)CC1,31.6 µM (active),–
COC(=O)C1C(=O)C2=C(CC1C)NC(=O)CC2c1cccc(C)c1 (stereo unspecified),inactive,–
CCCCc1c2ccccc2nc2[nH]c3ccccc3c12,0.2 µM (active),–
Oc1ccc(Cn2c(-c3ccc(O)cc3)nc3ccccc32)cc1,–,-5.47% [at 11.4 µM] (inactive)
c1ccc2c(CC3=NCCN3)cccc2c1,inactive,–
Cc1ccccc1OCC(O)Cn1c2ccccc2c2ccccc21 (stereo unspecified),1.78 µM (active),–
O=C(c1cccc(F)c1)N1CCC2(CCN(Cc3ccccc3)CC2)CC1,inactive,–
C[C@@]12CCC(=O)C=C1CC[C@H]1[C@@H]2[C@@H](O)C[C@]2(C)[C@@H]1CC[C@@]2(O)C(=O)CO,–,-23.6% [at 11.4 µM] (inactive)
O=C(CSCc1ccc(Cl)cc1)Nc1ccc2c(c1)OCCO2,17.8 µM (active),–
Nc1ccc(C(=O)NCC(=O)O)cc1,inactive,–
CSc1nsc(SC)c1NC(=O)OCc1ccccc1,10 µM (active),–
N[C@@H](CO)C(=O)NNCc1ccc(O)c(O)c1O,inactive,–
CCCCNN,–,-6.54% [at 2.29 µM] (inactive)
Nc1nc(Cl)nc2c1ncn2[C@@H]1O[C@@H](COP(=O)(O)OP(=O)(O)OP(=O)(O)O)[C@@H](O)[C@H]1O,inactive,–
COCC(=O)N1CCC2(CCCN(Cc3ccccc3)C2)CC1,inactive,–
Cc1cc2c(ncn2Cc2ccccc2)c([N+](=O)[O-])c1C,5.62 µM (active),–
COc1ncc2nc(C)c(=O)n(CCc3ccccc3)c2n1,2 µM (active),–
O=C(N/N=C/c1c[nH]c2ccc(Br)cc12)c1ccn(Cc2ccc(Cl)cc2)n1,3.16 µM (active),–
O=c1c(CCc2ccccc2)nc2cncnc2n1Cc1ccc(F)cc1,10 µM (active),–
CCN1CCN(C(=O)N[C@H](C(=O)N[C@@H]2C(=O)N3[C@@H]2SC(C)(C)[C@@H]3C(=O)O)c2ccccc2)C(=O)C1=O,–,-2.8% [at 25.6 µM] (inactive)
CC(C)CO/N=C1/C[C@@H](O)[C@@H](O)[C@@H]2[C@@H]3C(=O)N(C[C@@H]4CCCO4)C(=O)[C@H]3CC[C@@H]12,–,-0.346% [at 11.4 µM] (inactive)
CCC(CC)C(=O)Nc1cccc(C(=O)Nc2ccc(OC)cc2[N+](=O)[O-])c1,inactive,–

SMILES,AC50,"activity, negative = inhibition"
CN(C)c1ncnc2ccc(-c3cccnc3)cc12,0.2 µM (active),–
CNc1nc(-c2ccccc2Cl)nc2ccccc12,0.126 µM (active),–
COc1ccc([C@H](O)c2ccccn2)cc1,–,-16% [at 11.4 µM] (inactive)
CC(=O)Nc1ccc(OCC(O)Cn2c3ccccc3c3ccccc32)c(C)c1 (stereo unspecified),2.82 µM (active),–
O=c1cc(O)cc(/C=C\c2ccc(O)c(O)c2)o1,inactive,–
COc1cc(/C=N\Nc2nc3ccccc3[nH]2)cc(OC)c1OC,10 µM (active),–
CS(=O)(=O)N1CCN(c2ccc([N+](=O)[O-])c(NCc3ccccc3)c2)CC1,12.6 µM (active),–
Clc1ccc2c(c1)C(c1cccs1)=NNC(c1cccnc1)=N2,3.16 µM (active),–
Cc1ccc(S(=O)(=O)NCCSc2nnnn2C)cc1,inactive,–
c1cncc(CNc2cc(-c3ccoc3)ncn2)c1,3.16 µM (active),–
COC(=O)[C@@H]1CC[C@H](C)[C@@H](c2ccc(C)cc2)N1C(=O)c1ccc(/C=N\O[C@@H](C)CN2CCCCc3nc(C)c(C)cc32)cc1,–,-5.58% [at 11.4 µM] (inactive)
O=C(N/N=C/c1ccc([N+](=O)[O-])s1)c1ccccc1Br,15.8 µM (active),–
O=C(NCc1ccc(F)cc1)C1CCN(S(=O)(=O)N2CCCCC2)CC1,inactive,–
CCSC1=C(C#N)C2(CCCCC2)C(C#N)=C(N)N1,12.6 µM (active),–
CN(C)/N=N\c1nc[nH]c1C(N)=O,–,-11.7% [at 25.6 µM] (inactive)
O[C@H](COc1ccccc1)CN1CCCCC1,–,-3.85% [at 11.4 µM] (inactive)
CCN(CC)C(=O)CSc1nnc(C2CCCCC2)o1,inactive,–
NCCNc1ncnc2ccc(Cl)cc12,1 µM (active),–
Cc1noc(C)c1-c1nccc(N2CCOCC2)n1,0.631 µM (active),–
C[C@@](N)(Cc1c[nH]c2ccccc12)C(=O)O,–,-11.5% [at 11.4 µM] (inactive)
CCOC(=O)CSc1nnc(CSc2nc3sc4c(c3c(=O)[nH]2)CCCC4)n1-c1ccccc1,14.1 µM (active),–
COc1cccc(C(=O)NCCN2CCOCC2)c1,inactive,–
COc1ccccc1CNc1nc(-c2c(C)noc2C)nc2ccccc12,0.631 µM (active),–

SMILES,AC50,"activity, negative = inhibition"
CC[n+]1c(P(=O)([O-])c2ccccc2)[nH]c2ccccc21,inactive,–
Cc1cccc(C(=O)NNC(=O)C(=O)NC(C)(C)C)c1,inactive,–
O=[N+]([O-])c1cccnc1NCCNc1ncc(C(F)(F)F)cc1Cl,2 µM (active),–
CCC(C)C(NC(=O)OCc1ccccc1)C(=O)OCN1C(=O)c2ccccc2C1=O (stereo unspecified),inactive,–
O=[N+]([O-])c1ccc(N2CCOCC2)nc1,11.2 µM (active),–
COc1ccc(/C=C2\N=C(SC)N(C)C2=O)cc1,1.78 µM (active),–
CNC(=S)N1N=C(c2ccc(OC)cc2)CC1c1ccc(N(C)C)cc1 (stereo unspecified),10 µM (active),–
CCNc1ncc2nc(-c3ccc(OC)cc3)c(=O)n(Cc3ccc(F)cc3)c2n1,inactive,–
O=C(CN1C(=O)c2ccccc2C1=O)NC1(C(=O)O)CCCC1,–,-2.12% [at 2.29 µM] (inactive)
CC(C)N1CCN(c2ccc(OC[C@@H]3CO[C@@](Cn4cncn4)(c4ccc(Cl)cc4Cl)O3)cc2)CC1,–,-3.45% [at 25.6 µM] (inactive)
CCSC[C@@H](N)C(=O)O,–,-1.61% [at 2.29 µM] (inactive)
NC(=O)c1nn(-c2ccccc2)c(=O)cc1O,inactive,–
CCN1C(=O)/C(=C2\SC(=S)N(CCCOC)C2=O)c2ccccc21,1.58 µM (active),–
C[C@@H]1CC[C@H]2C(=O)NC[C@@H](O)CN2[C@@H]1c1ccc(Br)cc1,–,-9.06% [at 11.4 µM] (inactive)
CN1CCN(c2ncc3nc(-c4cccs4)c(=O)n(C[C@H]4CCCO4)c3n2)CC1,12.6 µM (active),–
CC(=O)N(C[C@@H](C)C(=O)O)c1c(I)cc(I)c(N)c1I,inactive,–
C[C@@H](N)[C@@H](C)Cc1ccccc1,–,-20% [at 11.4 µM] (inactive)
CN(C)CCSCCO,–,-14.3% [at 2.29 µM] (inactive)
Cc1noc(C)c1-c1nccc(NCc2cccs2)n1,0.501 µM (active),–
CC(Oc1ccc(-c2ccccc2)c(F)c1)c1ccn(S(=O)(=O)c2ccc(Cl)cc2)n1 (stereo unspecified),inactive,–
Cc1ccccc1-c1nc(N(C)C)c2ccccc2n1,0.631 µM (active),–
CC(C)NCCOCCSc1ccc(Cl)cc1,5.01 µM (active),–
